# Measured values taken from PubChem BioAssay AID748 (Sanford-Burnham Center for Chemical Genomics, 2007).
# About 100 (0.1%) of roughly 96,000 compounds were called active. For the sample, actives were picked, then their nearest neighbours and some compounds at random. Potency and affinity values are given separately. Unmarked numbers belong to inactive results.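 Rule for the calls: active = displacement above 50% at 20 µM plus a fluorescence interference ratio under 1.5; inactive = the rest.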
# Molecular target: Bcl-2-like protein 10 (Homo sapiens) (UniProt Q9HD36)
# Assay: displacers of TR3 peptide from Bcl-B, primary screen, selectivity assay for Bfl-1 inhibitor project, biochemical, fluorescence polarization, FITC-TR3 peptide (AID 748);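 note: plate controls were wells without compound for no effect and wells lacking Bcl-B protein for full effect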
# Details: FP displacement of FITC-TR3 peptide from Bcl-B; at 20 µM; stronger effect = higher value
row,SMILES,displacement
1,CCc1ccc(NC(=O)c2noc3c2CCCCC3)cc1,-3%
2,O=[N+]([O-])c1cc(/C=N\Nc2nccs2)ccc1O,107% (active)
3,Cc1cc(C)c(C)c(S(=O)(=O)NCC(=O)O)c1C,2.8%
4,Cc1cc(C(F)F)n2ncc(C(=O)N3CCC(C(N)=O)CC3)c2n1,10.5%
5,COc1ccc(N2Cc3cccc(C(=O)N4CCOCC4)c3C2=O)cc1,4.6%
6,COc1cc(C(=O)NC2CC3CCCC(C2)N3CC(=O)Nc2ccccc2)cc(OC)c1OC (stereo unspecified),-5.3%
7,CC(C)CC(C(=O)Nn1cnnc1)N1C(=O)c2ccccc2C1=O (stereo unspecified),-8.4%
8,COc1ccc(C(CNC(=O)c2ccc(S(=O)(=O)N3CCOCC3)cc2)N2CCCCC2)cc1 (stereo unspecified),0.7%
9,Cc1cccc(OCCCC(=O)Nc2ccc(N3CCCCC3)cc2)c1C,-5.7%
10,CC(SCCc1ccccn1)C(=O)O (stereo unspecified),-2%
11,Brc1ccc(-c2nn3c(-c4ccco4)nnc3s2)o1,30%
12,Cc1cc(C)nc(Nc2ccc(C(=O)O)cc2)n1,1.7%
13,O=C(Nc1ccc2nn(-c3ccccc3)nc2c1)c1ccc2c(c1)OCO2,-30.3%
14,COCC(C)n1c(C)cc(C(=O)COC(=O)c2nc3nc(C)cc(C)n3n2)c1C (stereo unspecified),9.9%
15,COc1cccc(C=Nc2ccccc2C(=O)Nc2nccs2)c1OC,-10.6%
16,Cc1ccc(S(=O)(=O)N2CCCN(S(=O)(=O)c3ccc(C)c(C)c3)CC2)cc1C,-11.3%
17,O=C(Nc1cccnc1)c1c(F)cccc1F,7.8%
18,O=C(O)C(Cc1ccccc1)n1cccc1 (stereo unspecified),3.2%
19,COc1ccccc1NC(=O)Cc1noc(CSc2cccc[n+]2[O-])n1,-8.6%
20,CC1(C)CC(NC(=O)c2coc(=O)c(Br)c2)CC(C)(C)N1,6.4%
21,CCOC(=O)c1ccccc1NC(=O)CC(C)CC(=O)O (stereo unspecified),-5.5%
22,O=C(Nc1cccc(C(F)(F)F)c1)c1ccc2nc(-c3ccco3)c(-c3ccco3)nc2c1,19.6%
23,NC(=O)C1c2ccccc2CSc2ccccc21 (stereo unspecified),-22.4%
24,O=C(CSc1ccccc1Cl)c1ccco1,3.7%

row,SMILES,displacement
1,O=C1CCCC2=C1C(c1ccco1)Nc1ccc(C(=O)c3ccccc3)cc1N2 (stereo unspecified),22.2%
2,Cc1ccc2cccc(SCC(=O)N3CCOCC3)c2n1,1.9%
3,CN1CCN(CCCNC(=O)C2CCN(c3nnc(-n4cccc4)s3)CC2)CC1,8.6%
4,O=C(Nc1ccc(N2CCOCC2)cc1)c1ccc2nc(-c3ccco3)c(-c3ccco3)nc2c1,0%
5,COC(=O)c1cc(C(=O)OC)n(Cc2ccc(F)cc2)n1,-10.3%
6,CCOc1cc(C(=O)Nc2ccon2)cc(OCC)c1OCC,-15.8%
7,CCCC(=O)N1CCN(c2ccc(NC(=O)c3ccc(OCC)c([N+](=O)[O-])c3)cc2)CC1,-1.6%
8,CCOC(=O)c1cccc(NC(=O)CSc2nc(N)cc(N)n2)c1,-1.6%
9,CCOC(=O)C1CCN(C(=O)Nc2ccc3nc(-c4ccco4)c(-c4ccco4)nc3c2)CC1,95.6%
10,O=C(c1cccnc1)N1CCc2ccccc21,-1.9%
11,N#CCCN1CCN(CCC#N)CC1,-1.9%
12,Nc1nonc1OCCc1ccccc1,2.7%
13,O=C(CN1C(=O)NC2(CCc3ccccc32)C1=O)c1ccc2c(c1)OCCO2 (stereo unspecified),-13.7%
14,COC(=O)CCc1c(C)[nH]c(C(=O)OCc2ccccc2)c1C,-0.4%
15,Brc1ccc(C2Nc3cccc4cccc(c34)N2)o1,17.6%
16,O=C(O)c1cc(-c2ccco2)nc2ccccc12,18.6%
17,C/C(N)=C(/C#N)C(=O)CSc1nc2ccc(C)cc2[nH]1,8.9%
18,COC(=O)c1ccccc1OCC(=O)NC1CCCCC1,-0.5%
19,CCSc1nnc(NC(=O)c2ccccn2)s1,2.1%
20,CCOC(=O)c1nc2sc3c(c2c(=O)[nH]1)CCCC3,-2.6%
21,CCc1cn(S(=O)(=O)c2ccccc2OC)nc1N,-3.2%
22,Cc1cccc(C)c1NC(=O)CSc1nnc(-c2ccco2)c(-c2ccco2)n1,-4.1%
23,Cc1nnc2n(Cc3ccccc3)c(=O)c3c4c(sc3n12)COC(C)(C)C4,4.4%
24,C/C(N)=C(/C#N)C(=O)CSc1nnc(Nc2cccc(C)c2C)s1,-1.5%

row,SMILES,displacement
1,CCn1c(SCC(=O)N2CCOCC2)nc2sc3c(c2c1=O)CCCC3,4%
2,CCCC(=O)Nc1cccc(-c2nc3cc(C)c(C)cc3o2)c1,-1.8%
3,Cc1nn(-c2ccccc2)c(Cl)c1/C=N/Nc1ccc(S(=O)(=O)Nc2ccccc2C(=O)O)cc1[N+](=O)[O-],62.4% (active)
4,O=C(NCCO)c1ccc2nc(-c3ccco3)c(-c3ccco3)nc2c1,26.6%
5,COc1cc(C2CC(=O)NC3=C2C(=O)CC(C)(C)C3)cc(OC)c1O (stereo unspecified),-3.3%
6,CCOC(=O)c1[nH]c(C)c(/C(O)=C2\C(=O)C(=O)N(CCCN3CCOCC3)C2c2cccnc2)c1C (stereo unspecified),5%
7,Cc1ccc(S(=O)(=O)CCC(=O)OCC(=O)Nc2ncc(Cl)cc2Cl)cc1,24.5%
8,CC1CN(S(=O)(=O)c2cccc(C(=O)OCc3cc(=O)oc4cc(O)ccc34)c2)CC(C)O1 (stereo unspecified),16.7%
9,CC1(C)Cc2c(sc3c2c(=N)n(Cc2ccco2)c(=O)n3CC(=O)Nc2cccc(Cl)c2)CO1,-38.7%
10,CN(C)S(=O)(=O)N(CC(=O)Nc1ccc(F)c(F)c1)c1ccccc1,18%
11,CC(/C=C/c1ccco1)=N/NC(=O)Cc1cccs1,-47.4%
12,CN(C)c1ccc2c(O)cc(=O)n(C)c2c1,13%
13,CCN(CCO)c1ccc(-n2c(N)c(C(=O)OC)c3nc4ccccc4nc32)cc1,12.6%
14,Cc1cc(C(=O)NCCC2=CCCCC2)no1,-6.6%
15,CCOC(=O)c1snc(-c2ccc(F)cc2)c1N,-3.1%
16,CN=CC1=C(O)c2ccccc2C1=O,-13.3%
17,COc1ccc(C2=Nn3c(nnc3-c3ccco3)SC2)cc1OC,5.3%
18,COC(=O)[C@H](Cc1ccccc1)NC(=O)NCc1ccc(S(N)(=O)=O)cc1,3%
19,NC(=S)N/N=C/c1ccc(-c2cccc([N+](=O)[O-])c2)o1,-3.1%
20,Cc1ccc(C)n1-c1ccc(C(=O)O)cc1,42.6%
21,O=C(O)c1cc2c([nH]c1=O)CCCC2,-1%
22,OC1CCN(c2ncnc3nc[nH]c23)CC1,2.2%
23,Cc1cc(NC(=O)COC(=O)[C@H](C)NC(=O)c2ccccc2)no1,11.4%
24,Cn1c(SCC(=O)Nc2ccc3nc(SCC(=O)N4CCCC4)sc3c2)nnc1-c1ccccc1,38.1%

row,SMILES,displacement
1,COc1ccc(CCNC(=O)c2c(-c3ccccc3)noc2C)cc1OC,-0.3%
2,Cc1cc(C)nc(Nc2ccc(N3CCOCC3)cc2)n1,37.9%
3,CCOC(=O)C(Cc1ccccc1)NC(=O)Cn1nnc(-c2ccc(SC)cc2)n1 (stereo unspecified),-16.2%
4,COc1ccc(OC)c(C2=NO[C@@H]3C(=O)N(c4cc(Cl)ccc4OC)C(=O)[C@H]23)c1,6%
5,CCOC(=O)c1cc(CC)sc1NC(=O)CCC(=O)O,1.7%
6,O=C(O)Cn1nc2ccccc2n1,3.4%
7,Cc1nnc(-c2cccc(Br)c2)c2cn(-c3ccccc3Cl)nc12,7.2%
8,c1ccc(CSc2n[nH]c(-c3ccco3)n2)cc1,-8.3%
9,CC1(C)OC(=O)C2(Cc3ccccc3N3CCCCC32)C(=O)O1 (stereo unspecified),3.5%
10,O=C(CCN1CCc2ccccc2CC1)c1ccc2c(c1)OCCO2,19.8%
11,CCn1c2ccccc2c2nnc(SCc3cc(=O)n4ccsc4n3)nc21,-0.4%
12,Cc1ccc(NC(=O)c2noc3c2CCCCC3)cc1,-10.5%
13,Cc1ccc(S(=O)(=O)NCC(=O)OC(C)C(=O)Nc2ncc(Cl)cc2Cl)cc1 (stereo unspecified),-1.5%
14,c1coc(-c2nc(-c3ccco3)c(-c3ccco3)nc2-c2ccco2)c1,43.1%
15,Cc1ccc(NS(=O)(=O)c2ccc(C(=O)N3CCN(c4ccccn4)CC3)cc2)cc1,3.6%
16,Cc1sc2nc(SCc3nc4ccccc4[nH]3)n(Cc3ccco3)c(=O)c2c1C,-8.7%
17,O=C(Nc1nc(-c2ccccn2)cs1)C1CC1,-5.8%
18,Cc1ccc(S(=O)(=O)Cc2ccc(C(=O)N3CCCC3)o2)cc1,-6.7%
19,Cc1cc(C)n(Cc2ccc(C(=O)O)cc2)n1,-12.7%
20,CCOC(=O)c1[nH]c(C(=O)O)c(CCN(CC)CC)c1C,0.1%
21,COc1cccc(NC(=O)c2cnsn2)c1,6.3%
22,Cc1csc(NC(=O)CSc2nnc(Cn3c(=O)sc4ccccc43)n2-c2ccccc2)n1,-8.5%
23,CCOC(=O)COc1ccc(S(=O)(=O)N2CCc3ccccc3C2)cc1,0.4%
24,Cc1ccc(S(=O)(=O)N2CCCC2)cc1C(=O)O,27.9%
